From PubChem BioAssay
Hits are enriched below; roughly 1.8% of the tested compounds scored in any of these assays.
GSTO1 counter = counter-screen for RBBP9 inhibitors: inhibitors of human GSTO1; 1.1% of 300,000 active; P78417; inhibition, % at 5.96 µM; recombinant GSTO1, activity-based probe fluorescence polarization; AID 1974;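 active = inhibition above the campaign mean inhibition plus 3 SD, cut at about 35% in these data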
Target sequence (P78417 whole entry, looked up): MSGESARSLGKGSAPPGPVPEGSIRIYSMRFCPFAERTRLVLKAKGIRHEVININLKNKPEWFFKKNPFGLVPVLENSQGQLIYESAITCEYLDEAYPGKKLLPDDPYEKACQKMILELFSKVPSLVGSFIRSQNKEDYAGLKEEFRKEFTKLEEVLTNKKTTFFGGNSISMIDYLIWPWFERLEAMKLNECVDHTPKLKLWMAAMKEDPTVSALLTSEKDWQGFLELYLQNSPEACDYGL
PAD4 FP inh = inhibitors of human PAD4 | recombinant PAD4, RCA probe fluorescence polarization | 0.41% of 330,000 active | inhibition, % at 6.36 µM;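 active = percent inhibition above a cutoff equal to the mean of all tested compounds plus 3 SD, cut at about 15% in these data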
LYPLA2 inh = blocks human lysophospholipase 2, a PME1 counter-screen; AID 2177; recombinant LYPLA2, FP-Rh probe fluorescence polarization; 0.38% of 320,000 active; inhibition, % at 5.9 µM; O95372;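 active = inhibition above the screen-wide mean plus 3 SD, limit set per campaign, cut at about 26% in these data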
LYPLA1 counter = counter-screen for PME1 inhibitors: inhibitors of human LYPLA1; inhibition, % at 5.9 µM; AID 2174; 0.16% of 320,000 active; recombinant LYPLA1, FP-Rh probe fluorescence polarization; O75608;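 active = inhibition above the mean of all tested compounds plus 3 SD, set per campaign, cut at about 14% in these data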;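 note: inhibitors block serine hydrolase probe labeling of LYPLA1 so polarization falls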
Target sequence (O75608 whole entry, looked up): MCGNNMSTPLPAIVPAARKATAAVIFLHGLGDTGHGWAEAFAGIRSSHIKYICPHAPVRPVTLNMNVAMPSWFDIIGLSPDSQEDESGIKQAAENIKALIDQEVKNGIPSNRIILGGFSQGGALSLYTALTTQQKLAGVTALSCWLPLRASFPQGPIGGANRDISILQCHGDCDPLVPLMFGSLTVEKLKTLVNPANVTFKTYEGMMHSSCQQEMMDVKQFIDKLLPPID
PME-1 inh = PME-1 (human) inhibition; Q9Y570; recombinant PME-1, FP-Rh probe fluorescence polarization; inhibition, % at 5.9 µM; 0.53% of 320,000 active;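 active = inhibition above the campaign mean of all compounds plus 3 SD, cut at about 26% in these data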;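 note: competitive labeling of PME-1 active site by serine hydrolase directed probe; inhibitors block probe labeling so polarization falls and inhibition rises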
Fam108B counter = Fam108B inhibition, counter-screen for RBBP9 inhibitors; recombinant Fam108B, FP-Rh probe fluorescence polarization; inhibition, % at 9.51 µM; 0.33% of 300,000 active; AID 1947;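 active = inhibition above the screen mean inhibition plus 3 SD, computed separately per campaign, cut at about 18% in these data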;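 note: inhibitors lower polarization as less probe binds the enzyme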
Fam108b confirm = confirmation of mouse Fam108b serine hydrolase inhibitors. 44% of 930 active. inhibition, % at 9.51 µM. recombinant Fam108b, FP-Rh probe fluorescence polarization. shares compounds with Fam108B counter. AID 1978;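 active = inhibition above a limit from the primary screen, the mean over all compounds plus 3 SD, cut at about 19% in these data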;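 note: inhibitors free the probe so polarization falls as inhibition rises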
Fam108b inh = inhibits mouse Fam108b in gel-based ABPP | recombinant Fam108b, fluorophosphonate probe | 44% of 260 active | inhibition, % at 20 µM | AID 588649 | shares compounds with Fam108B counter; in the data active = inhibition above about 40%
GSTO1 inh conf = GSTO1 (human) inhibition, confirmation | recombinant GSTO1, probe fluorescence polarization | inhibition, % at 5.96 µM | shares compounds with GSTO1 counter | 54% of 2,400 active | AID 2176;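 active = inhibition above the primary screen's cutoff, its mean inhibition plus 3 SD, cut at about 35% in these data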;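 note: loss of polarization as inhibitors block binding of rhodamine sulfonate ester activity probe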
LYPLA1 confirm = LYPLA1 (human) inhibition, confirmation counter-screen; shares compounds with LYPLA1 counter; recombinant LYPLA1, FP-Rh probe fluorescence polarization; inhibition, % at 5.9 µM; 69% of 480 active; AID 2233;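 active = mean inhibition across replicates above the hit cutoff set in the primary screen, cut at about 15% in these data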;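 note: loss of FP-Rh probe labeling of LYPLA1 seen as lower polarization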
LYPLA2 confirm = counter-screen for PME1 inhibitors: confirmation of human LYPLA2 inhibitors; AID 2232; 72% of 1,100 active; inhibition, % at 5.9 µM; recombinant LYPLA2, FP-Rh probe fluorescence polarization; shares compounds with LYPLA2 inh;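 active = mean inhibition across replicates above the hit cutoff set in the primary screen, cut at about 26% in these data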;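 note: blocked labeling of the enzyme by serine hydrolase FP-Rh probe lowers polarization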
PAD4 FP conf = confirmation of human PAD4 inhibitors; shares compounds with PAD4 FP inh; recombinant PAD4, RCA probe fluorescence polarization; inhibition, % at 6.36 µM; 28% of 1,200 active;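 active = mean inhibition across replicates above the hit cutoff set by the earlier primary screen, cut at about 15% in these data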;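 note: inhibitors block active-site labeling by the probe so polarization falls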
Hits are given with their value; 0 = inactive; - = no result given.

SMILES	GSTO1 counter	PAD4 FP inh	LYPLA2 inh	LYPLA1 counter	PME-1 inh	Fam108B counter	Fam108b confirm	GSTO1 inh conf	LYPLA1 confirm	LYPLA2 confirm	PAD4 FP conf	others
CCn1c(CSc2nccn2C)nc2cc(C(=O)O)ccc21	0	34.5	0	25.6	0	20.3	59.4	-	24.2	-	43.4	Fam108b inh=0
O=C1c2cccc3c(O)ccc(c23)C(=O)N1c1ccc(Cl)cc1	0	33.7	33.1	20.4	36.6	20.3	0	-	15.5	0	31.1
COc1cccc(/C=N/NC(=O)CN(C)S(=O)(=O)c2ccccc2)c1OC	-	0	0	0	0	-	-	-	-	-	-
COc1ccc(NC(=S)Nc2ccc3nsnc3c2)cc1	86	68	86	61	36	29	40	80	0	0	0	Fam108b inh=55
CCn1c(C)c(C(=O)c2ccccc2)c(C#N)c1C(=O)O	0	0	0	0	0	0	-	-	-	-	-
Cc1nc(SCC(=O)Nc2ccccc2Cl)c2c(C)c(C)sc2n1	-	0	0	0	0	-	-	-	-	-	-
CC(=O)[C@]1(O)Cc2c(O)c3c(c(O)c2[C@@H](O[C@H]2C[C@H](N)[C@H](O)[C@H](C)O2)C1)C(=O)c1ccccc1C3=O	67.0	84.2	74.2	76.6	72.3	70.6	73.2	59.1	77.8	-	89.4	Fam108b inh=0
Nc1ccc(O)c2c1C(=O)c1ccccc1C2=O	49.1	48.7	61.6	50.0	56.3	53.0	49.5	37.2	36.4	58.8	41.0	Fam108b inh=0
CN(C(=O)CN1C(=O)/C(=C/c2ccccc2Cl)SC1=S)C1CCS(=O)(=O)C1 (configuration not stated)	0	0	0	0	0	0	-	-	-	-	-
Cc1cc(C)c(S(=O)(=O)/N=C2/C=C(Sc3ncn[nH]3)C(=O)c3ccccc32)cc1C	84.4	29.9	35.9	0	30.9	51.8	28.1	86.7	-	33.3	0
Cc1ccccc1Nc1nc(-c2sc(NC(=O)c3ccc([N+](=O)[O-])cc3)nc2C)cs1	0	0	0	0	0	0	-	-	-	-	-
O=C(CN1CCOCC1)Nc1nc2ccc(Cl)cc2s1	0	0	0	0	0	0	-	-	-	-	-
COc1ccc(N=C2NC(=O)S/C2=C\c2ccc(N(C)C)cc2)cc1	0	35.9	33.5	28.1	47.0	31.6	27.7	-	27.5	0	47.5
Oc1ccccc1N=N/C(=N/Nc1ccccc1O)c1ccccc1	0	0	0	0	0	0	-	-	-	-	-
Cc1cc(C(=O)COC(=O)CN=C2NS(=O)(=O)c3ccccc32)c(C)n1CCc1ccc(Cl)cc1	0	0	0	0	0	0	-	-	-	-	-
CC(=O)Nc1ccc(N2C(=O)c3cccc4c(O)ccc(c34)C2=O)cc1	0	38.8	0	17.2	0	25.6	0	-	15.9	-	36.5
C/C(=N\NC(=O)Cn1nnc2ccccc21)c1ccco1	0	0	0	0	0	0	-	-	-	-	-
CC(C)N=c1cc2n(-c3ccc(Cl)cc3)c3ccccc3nc-2cc1Nc1ccc(Cl)cc1	0	20	43	31	32	39	0	-	15	0	28
O=C(CSCC(=O)Nc1ccccc1)N/N=C/c1c(O)ccc2ccccc12	0	0	0	0	0	0	-	-	-	-	-
